# Laboratory results reported in PubChem BioAssay (Tox21).
# Inconclusive results are not listed. Where a call stands in place of a potency, no number is given. Unmarked numbers belong to inactive results. Activity calls are given as the source filed them. Calls follow the shape of the dose curve; as a rule, active = well fitted curve in the direction sought with a large enough effect in the repeat runs; inconclusive = weak or mixed curves; inactive = no such curve, though single readings can be large; an effect the other way counts as inactive or inconclusive.
# Assays:
# [1] = molecular target: Cytochrome P450 2C19 (Homo sapiens) (UniProt P33261); assay: Cytochrome P450 Family 2 Subfamily C Member 19 (CYP2C19) small molecule antagonists: luciferase reporter qHTS assay (AID 1671197); also: nearly all actives have a fitted effect of over 65% in size; as to activity change, negative = inhibition: series mostly up to about 120 µM
# Outline: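 Enzyme-substrate mix with proluciferin substrate (P450-Glo CYP2C19 system) preincubated with compounds 10 min at room temperature; NADPH regeneration solution added, 37C for 1 h; detection reagent stops reaction, luminescence read after 20 min. Ketoconazole positive control.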
# [2] = molecular target: Cytochrome P450 2C9 (Homo sapiens) (UniProt P11712); assay: Cytochrome P450 Family 2 Subfamily C Member 9 (CYP2C9) small molecule antagonists: luciferase reporter qHTS assay (AID 1671198); also: nearly all actives have a fitted effect of over 50% in size; as to activity change, negative = inhibition: series mostly up to about 120 µM
# Outline: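 Enzyme-substrate mix preincubated with compound 10 min at room temperature; reaction started with NADPH regeneration solution, 1 h 37C. Luminescent luciferin product read after 20 min detection reagent.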
# [3] = molecular target: Cytochrome P450 1A2 (Homo sapiens) (UniProt P05177); assay: Cytochrome P450 Family 1 Subfamily A Member 2 (CYP1A2) small molecule antagonists: luciferase reporter qHTS assay (AID 1671199); also: nearly all actives have a fitted effect of over 50% in size; as to activity change, negative = inhibition: series mostly up to about 120 µM
# Outline: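 Compounds were incubated with CYP1A2 and a luminogenic proluciferin substrate for 10 min at room temperature before the reaction was started with NADPH regeneration solution. After 1 h, detection reagent was added and light output, proportional to CYP activity, was recorded.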
# [4] = molecular target: Voltage-gated inwardly rectifying potassium channel KCNH2 (Homo sapiens) (UniProt Q12809); assay: Human Ether-a-go-go-Related Gene (hERG) channel small molecule antagonists: fluorescence cell-based qHTS assay (AID 1671200); also: nearly all actives have a fitted effect of over 50% in size;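 as to activity change, negative = inhibition: hERG-expressing U2OS cells given a thallium stimulus after FluxOR II dye loading; series mostly up to about 77 µM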
# Outline: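 Kinetic two-minute fluorescence traces, sampled at 1 s, were collected following thallium stimulus of U2OS cells (1000 per well) that had been cultured overnight at 37 C and loaded with FluxOR II.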
# [5] = molecular target: Cytochrome P450 3A4 (Homo sapiens) (UniProt P08684); assay: Cytochrome P450 Family 3 Subfamily A Member 4 (CYP3A4) small molecule antagonists: luciferase reporter qHTS assay (AID 1671201); also: nearly all actives have a fitted effect of over 50% in size; as to activity change, negative = inhibition: series mostly up to about 120 µM
# Outline: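 Proluciferin-to-luciferin conversion by CYP3A4, NADPH-regenerated, 1 h RT; luminescence read as RLU. Ketoconazole as control.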
# Potency is read from the fitted curve at half-maximal effect.
# Sequence of Cytochrome P450 1A2 (Homo sapiens) (P05177 whole entry, looked up): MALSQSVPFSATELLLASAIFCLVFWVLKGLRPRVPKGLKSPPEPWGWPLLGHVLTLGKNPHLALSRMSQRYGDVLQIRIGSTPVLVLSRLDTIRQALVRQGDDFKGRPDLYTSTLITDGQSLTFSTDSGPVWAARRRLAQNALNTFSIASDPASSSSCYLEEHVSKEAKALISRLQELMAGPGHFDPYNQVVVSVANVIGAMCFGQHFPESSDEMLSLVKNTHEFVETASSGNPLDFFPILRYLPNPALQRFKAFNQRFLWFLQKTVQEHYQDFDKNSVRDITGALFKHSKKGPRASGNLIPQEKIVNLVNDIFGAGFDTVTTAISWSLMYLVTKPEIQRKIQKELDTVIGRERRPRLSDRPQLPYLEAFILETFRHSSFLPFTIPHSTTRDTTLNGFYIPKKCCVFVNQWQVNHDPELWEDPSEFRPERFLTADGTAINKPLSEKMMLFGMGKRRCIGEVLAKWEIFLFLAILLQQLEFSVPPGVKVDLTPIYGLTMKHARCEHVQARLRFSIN
# Sequence of Voltage-gated inwardly rectifying potassium channel KCNH2 (Homo sapiens) (Q12809 whole entry, looked up): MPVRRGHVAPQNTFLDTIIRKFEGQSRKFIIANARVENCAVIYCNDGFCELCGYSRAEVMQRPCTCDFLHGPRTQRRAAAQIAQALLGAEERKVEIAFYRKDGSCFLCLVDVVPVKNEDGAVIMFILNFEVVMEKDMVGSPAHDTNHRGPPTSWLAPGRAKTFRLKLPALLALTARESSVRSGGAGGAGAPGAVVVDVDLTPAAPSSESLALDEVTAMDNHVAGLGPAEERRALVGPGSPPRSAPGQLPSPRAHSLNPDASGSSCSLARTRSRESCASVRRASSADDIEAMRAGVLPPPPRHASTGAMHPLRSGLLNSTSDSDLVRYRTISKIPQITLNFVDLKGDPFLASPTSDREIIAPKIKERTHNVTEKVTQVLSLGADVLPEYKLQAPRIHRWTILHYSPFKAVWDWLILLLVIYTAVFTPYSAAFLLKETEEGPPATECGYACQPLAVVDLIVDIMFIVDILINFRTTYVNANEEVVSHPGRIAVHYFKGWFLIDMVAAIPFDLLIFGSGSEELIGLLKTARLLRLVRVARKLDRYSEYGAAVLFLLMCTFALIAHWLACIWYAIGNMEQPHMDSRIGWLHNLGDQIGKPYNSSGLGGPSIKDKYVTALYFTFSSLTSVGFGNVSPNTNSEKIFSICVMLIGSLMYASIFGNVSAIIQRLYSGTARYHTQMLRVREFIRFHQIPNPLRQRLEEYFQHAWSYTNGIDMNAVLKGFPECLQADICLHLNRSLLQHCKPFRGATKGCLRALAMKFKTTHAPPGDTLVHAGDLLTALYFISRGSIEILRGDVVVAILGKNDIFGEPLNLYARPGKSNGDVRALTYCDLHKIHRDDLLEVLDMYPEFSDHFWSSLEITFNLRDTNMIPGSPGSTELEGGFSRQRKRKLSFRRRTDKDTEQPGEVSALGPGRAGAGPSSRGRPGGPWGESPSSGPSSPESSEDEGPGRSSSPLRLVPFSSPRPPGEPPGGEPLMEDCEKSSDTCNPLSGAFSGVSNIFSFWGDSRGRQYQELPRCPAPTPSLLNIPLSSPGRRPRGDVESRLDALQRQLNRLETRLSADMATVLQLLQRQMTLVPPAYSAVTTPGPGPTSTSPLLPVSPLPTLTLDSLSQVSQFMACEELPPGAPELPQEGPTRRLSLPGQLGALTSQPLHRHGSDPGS
# Sequence of Cytochrome P450 3A4 (Homo sapiens) (P08684 whole entry, looked up): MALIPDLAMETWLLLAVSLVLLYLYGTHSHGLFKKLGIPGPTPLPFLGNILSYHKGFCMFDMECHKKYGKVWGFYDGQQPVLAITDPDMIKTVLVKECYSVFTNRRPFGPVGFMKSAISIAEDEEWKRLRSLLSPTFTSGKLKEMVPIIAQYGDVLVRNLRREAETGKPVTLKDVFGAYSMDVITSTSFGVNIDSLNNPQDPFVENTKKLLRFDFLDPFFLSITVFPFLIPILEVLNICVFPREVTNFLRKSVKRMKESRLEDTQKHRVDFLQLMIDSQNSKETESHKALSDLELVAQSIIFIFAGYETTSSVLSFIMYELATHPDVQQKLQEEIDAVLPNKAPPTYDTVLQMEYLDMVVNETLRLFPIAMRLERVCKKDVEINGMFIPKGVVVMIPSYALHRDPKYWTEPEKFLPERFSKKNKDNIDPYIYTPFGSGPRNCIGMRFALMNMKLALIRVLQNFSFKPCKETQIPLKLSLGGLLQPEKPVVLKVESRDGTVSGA
# Sequence of Cytochrome P450 2C9 (Homo sapiens) (P11712 whole entry, looked up): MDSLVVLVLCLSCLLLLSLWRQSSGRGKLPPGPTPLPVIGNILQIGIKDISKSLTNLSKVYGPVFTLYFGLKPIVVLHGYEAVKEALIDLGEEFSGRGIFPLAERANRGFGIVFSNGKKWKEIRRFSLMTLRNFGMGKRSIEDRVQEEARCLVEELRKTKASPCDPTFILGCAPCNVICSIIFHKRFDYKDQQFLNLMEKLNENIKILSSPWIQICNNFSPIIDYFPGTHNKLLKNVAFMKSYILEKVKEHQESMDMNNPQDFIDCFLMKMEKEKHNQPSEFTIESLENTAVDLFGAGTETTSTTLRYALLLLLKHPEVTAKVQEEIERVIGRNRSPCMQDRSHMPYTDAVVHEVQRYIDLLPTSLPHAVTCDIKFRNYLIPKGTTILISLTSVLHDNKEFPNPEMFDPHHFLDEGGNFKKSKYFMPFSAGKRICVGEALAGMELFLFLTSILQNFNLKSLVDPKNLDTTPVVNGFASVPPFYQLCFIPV
# Sequence of Cytochrome P450 2C19 (Homo sapiens) (P33261 whole entry, looked up): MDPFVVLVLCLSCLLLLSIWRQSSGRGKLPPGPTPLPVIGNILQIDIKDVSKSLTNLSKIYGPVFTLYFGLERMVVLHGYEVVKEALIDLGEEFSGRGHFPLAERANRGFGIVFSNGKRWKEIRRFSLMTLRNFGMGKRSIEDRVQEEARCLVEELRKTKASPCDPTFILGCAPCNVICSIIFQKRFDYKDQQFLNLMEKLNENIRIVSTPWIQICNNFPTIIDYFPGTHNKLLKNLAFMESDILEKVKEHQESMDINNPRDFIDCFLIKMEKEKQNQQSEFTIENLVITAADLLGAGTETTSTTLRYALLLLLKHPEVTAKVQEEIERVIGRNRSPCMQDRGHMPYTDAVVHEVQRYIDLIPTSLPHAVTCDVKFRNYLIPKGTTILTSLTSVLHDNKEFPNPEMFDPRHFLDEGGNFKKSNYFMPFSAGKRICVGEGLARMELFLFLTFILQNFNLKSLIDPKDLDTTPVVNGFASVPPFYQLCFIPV
smiles,measurement,setting,value
Cc1ccc(/C=N/n2c(-c3ccccc3)csc2=S)cc1,Potency,[1],8.71 µM (active)
same,Potency,[2],6.92 µM (active)
same,Potency,[3],7.76 µM (active)
same,Potency,[4],inactive
CCOC(=O)C(C)Oc1ccc(Oc2nc3ccc(Cl)cc3o2)cc1 (stereo not drawn),Potency,[1],31.7 µM (active)
same,Potency,[2],39.9 µM (active)
same,Potency,[3],31.7 µM (active)
same,Potency,[4],34.7 µM (active)
same,Potency,[5],inactive
CN(C)C(=O)Nc1ccc(Oc2ccc(Cl)cc2)cc1,Potency,[1],17.8 µM (active)
same,Potency,[2],35.6 µM (active)
same,Potency,[3],12.6 µM (active)
same,Potency,[4],inactive
C[N+](C)(C)CCOC(N)=O,Potency,[1],inactive
same,Potency,[2],inactive
same,Potency,[3],inactive
same,Potency,[4],inactive
same,Potency,[5],inactive
Nc1ccc(S(=O)(=O)O)c(N)c1,Potency,[1],31.7 µM (active)
same,Potency,[2],inactive
same,Potency,[3],22.4 µM (active)
same,Potency,[4],inactive
same,Potency,[5],inactive
CCCC(=O)O[C@]1(C(=O)COC(=O)CC)CC[C@H]2[C@@H]3CCC4=CC(=O)CC[C@]4(C)[C@H]3[C@@H](O)C[C@@]21C,"activity change, negative = inhibition",[1],-11.3% [at 23.6 µM]
same,"activity change, negative = inhibition",[2],11.6% [at 23.6 µM]
same,Potency,[3],inactive
same,"activity change, negative = inhibition",[4],4.88% [at 15.8 µM]
same,"activity change, negative = inhibition",[5],1.97% [at 23.6 µM]
C[Si]1(C)O[Si](C)(C)O[Si](C)(C)O1,Potency,[1],inactive
same,Potency,[2],inactive
same,Potency,[3],inactive
same,Potency,[4],inactive
same,Potency,[5],inactive
C[C@@H]1C[C@H]2[C@@H]3CCC4=CC(=O)C=C[C@]4(C)[C@@]3(F)[C@@H](O)C[C@]2(C)[C@H]1C(=O)CO,Potency,[1],8.71 µM (active)
same,Potency,[2],15.5 µM (active)
same,Potency,[3],inactive
same,Potency,[4],inactive
CCCCC1C(=O)N(c2ccccc2)N(c2ccc(O)cc2)C1=O (stereo not drawn),Potency,[1],17.4 µM (active)
same,Potency,[2],9.77 µM (active)
same,Potency,[3],inactive
same,Potency,[4],inactive
CC(C)(C)C(=O)C(Oc1ccc(Cl)cc1)n1ccnc1 (stereo not drawn),Potency,[1],1.38 µM (active)
same,Potency,[2],2.75 µM (active)
same,Potency,[3],17.4 µM (active)
same,Potency,[4],inactive
CNCCCC1c2ccccc2C=Cc2ccccc21,Potency,[1],inactive
same,Potency,[2],inactive
same,Potency,[3],inactive
COC(=O)c1cc(Cl)ccc1NS(=O)(=O)C(F)(F)F,Potency,[1],inactive
same,Potency,[2],inactive
same,Potency,[3],0.55 µM (active)
same,Potency,[4],inactive
same,Potency,[5],inactive
CCCCCCCCCCOS(=O)(=O)O,Potency,[1],inactive
same,Potency,[2],44.6 µM (active)
same,Potency,[3],inactive
same,Potency,[4],inactive
same,Potency,[5],inactive
Cc1nc2ccccn2c(=O)c1CCN1CCC(C(=O)c2ccc(F)cc2)CC1,Potency,[1],inactive
same,Potency,[2],inactive
same,Potency,[3],inactive
same,Potency,[4],9.52 µM (active)
same,Potency,[5],inactive
Cc1cc2nc3ccc(=[N+](C)C)cc-3sc2cc1N,Potency,[1],0.776 µM (active)
same,Potency,[2],19.5 µM (active)
same,Potency,[3],2.75 µM (active)
same,Potency,[4],inactive
CCOC(=O)/C=C/C(=O)O,Potency,[1],inactive
same,Potency,[2],inactive
same,Potency,[3],inactive
same,Potency,[4],inactive
same,Potency,[5],inactive
O=C(O)c1cccnc1C(=O)O,Potency,[1],inactive
same,Potency,[2],inactive
same,Potency,[3],inactive
same,Potency,[4],inactive
same,Potency,[5],inactive
Oc1cc(O)c(Cl)cc1Cl,Potency,[1],inactive
same,Potency,[2],40.9 µM (active)
same,Potency,[3],18.3 µM (active)
same,Potency,[4],inactive
same,Potency,[5],36.5 µM (active)
CC#N,Potency,[1],inactive
same,Potency,[2],inactive
same,Potency,[3],inactive
same,Potency,[4],inactive
same,Potency,[5],inactive
O=C(NCCCN1CCOCC1)c1ccc(Cl)cc1,Potency,[1],inactive
same,Potency,[2],inactive
same,Potency,[3],inactive
same,Potency,[4],inactive
same,Potency,[5],inactive
CC(C)(O)c1ccccc1CC[C@@H](SCC1(CC(=O)O)CC1)c1cccc(/C=C/c2ccc3ccc(Cl)cc3n2)c1,Potency,[1],inactive
same,Potency,[2],inactive
same,Potency,[3],inactive
same,Potency,[4],inactive
same,Potency,[5],inactive
CCC1(C)CC(=O)NC1=O (stereo not drawn),Potency,[1],inactive
same,Potency,[2],inactive
same,Potency,[3],inactive
same,Potency,[4],inactive
same,Potency,[5],inactive
[O]=[Bi],"activity change, negative = inhibition",[1],-17.2% [at 10.5 µM]
same,"activity change, negative = inhibition",[2],1.73% [at 10.5 µM]
same,"activity change, negative = inhibition",[3],-11% [at 10.5 µM]
same,"activity change, negative = inhibition",[4],-0.289% [at 6.97 µM]
same,"activity change, negative = inhibition",[5],0.199% [at 10.5 µM]
CNC(=O)N(c1ccccc1)c1ccccc1,Potency,[1],inactive
same,Potency,[2],inactive
same,Potency,[3],40.1 µM (active)
same,Potency,[4],inactive
same,Potency,[5],inactive
CCC(C(=O)OCCOCCN(CC)CC)c1ccccc1 (stereo not drawn),Potency,[1],inactive
same,Potency,[2],inactive
same,Potency,[3],inactive
same,Potency,[4],inactive
same,Potency,[5],inactive
c1cnc2c(n1)CCCC2,Potency,[1],inactive
same,Potency,[2],inactive
same,Potency,[3],inactive
same,Potency,[4],inactive
same,Potency,[5],inactive
Fc1ccccc1[C@@H](F)COC1CCC(Nc2ncnc3[nH]ncc23)CC1 (stereo partly drawn),Potency,[1],79.6 µM (active)
same,Potency,[2],31.7 µM (active)
same,Potency,[3],inactive
same,Potency,[4],inactive
same,Potency,[5],inactive
O=C(O)c1ccc(CO)o1,Potency,[1],inactive
same,Potency,[2],inactive
same,Potency,[3],64.4 µM (active)
same,Potency,[4],inactive
same,Potency,[5],inactive
O=C(Nc1ccc([N+](=O)[O-])cc1)Nc1ccc([N+](=O)[O-])cc1,Potency,[1],inactive
same,Potency,[2],inactive
same,Potency,[3],inactive
same,Potency,[4],inactive
same,Potency,[5],inactive
